Compound activity (PubChem BioAssay)
Shown are actives, neighbours in structure and some others; about 1.8% of the full set was active somewhere.
Jurkat NFkB inh – inhibitors of the PMA/ionomycin-induced NF-kB reporter in Jurkat cells; 0.53% of 330,000 active; AID 435003; inhibition, % at 4 µM; PMA/ionomycin-induced NF-kB luciferase reporter, luminescence; in the data active = inhibition above about 50%
Beta cell apopt – beta cell apoptosis inhibition; INS-1E cytokine-induced death, ATP luminescence, 48 h; percent of positive-control rescue, neutral wells zero; protection from apoptosis, % (concentration not given with the values); 0.8% of 300,000 active; AID 435005;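 active = Every replicate reaches about 75%, or at least half do and their mean reaches it too, limit read from the data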;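 also: 0% = cytokine-treated negative control wells and 100% = positive control rescue; higher means more ATP so stronger rescue from cytokine killing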
697 NFkB inh – inhibitors of the PMA/ionomycin-induced NF-kB reporter in 697 B cells; 697 B-cell NF-kB luciferase reporter, 16 h; inhibition, % at 4 µM; 0.33% of 330,000 active; AID 435022; in the data active = inhibition above about 35%
Gli-Sufu antag – Gli-Sufu pathway antagonism | Sufu-KO-LIGHT fibroblasts, Gli luciferase reporter luminescence | 0.74% of 340,000 active | inhibition, % at 5 µM | AID 588413;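 active = inhibition above about 55%, limit read from the data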;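 also: 0% = DMSO-treated cells and 100% = wells with medium but no cells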
Active calls of the source: *; / = no result given.

SMILES	Jurkat NFkB inh	Beta cell apopt	697 NFkB inh	Gli-Sufu antag
O=C(/C=C/c1cccc(Cl)c1)c1ccc([N+](=O)[O-])o1	29	135*	-14	-13
CCCCCCCCCCCCCCCCn1cc[n+](CC(C)=O)c1	/	/	/	73*
O=C(NCc1cccc(F)c1)C1CCC(=O)N(CCCN2CCOCC2)C1 (configuration not stated)	2	-1	22	6
CC(=O)N1CCN(c2ccc(Oc3ccc([N+](=O)[O-])c(C(F)(F)F)c3)cc2)CC1	21	95*	-14	67*
CCN(CC)C(=O)C1CCCN(C(=S)Nc2cccc3ccccc23)C1 (configuration not stated)	25	85*	-11	7
CN(CC(=O)Nc1ccccc1Br)C(=O)COc1cccc2c1OC(C)(C)C2	7	-2	6	0
COc1ccccc1NC(=S)NC1CCCCC1	-7	-4	8	-5
CC(=O)C1CCC2C3CC(C)=C4CC(O)CCC4(C)C3CCC12C (configuration not stated)	/	/	/	9
CCC(=O)N1CCc2cc(Br)cc(S(=O)(=O)C3(C(=O)OC)CC3)c21	-2	9	-11	5
C=CCn1c(=NC(=O)c2cc(-c3cccs3)nc3ccccc23)sc2cc(S(N)(=O)=O)ccc21	-2	92*	11	11
Cc1oc2c(CN3CCCC3)c(O)ccc2c(=O)c1Oc1ccccc1Br	15	4	7	2
CC1=C(CO)C(=O)OC([C@@H](C)C2CC[C@H]3C4C[C@H]5O[C@]56[C@@H](O)C=CC(=O)[C@]6(C)C4CC[C@]23C)C1 (some centres not stated)	/	109*	/	16
Cc1ccc2nc(-c3ccccn3)c(NC3CCCC3)n2c1	-45	102*	-80	16
CC(=O)OC[C@]12CC[C@H]3[C@@](C)(CC[C@H]4C(C)(C)CCC[C@]34C)[C@@H]1C[C@H](C1=CC(=O)O[C@H]1OC(C)=O)O2	-10	10	-19	/
Oc1ccc(-c2n[nH]c(C(F)(F)F)c2-c2ccccc2)c(O)c1	46	105*	-29	70*
CCCC(=O)NC(NC(=S)Nc1ccc(N=Nc2ccccc2)cc1)C(Cl)(Cl)Cl (configuration not stated)	4	109*	-40	36
Cc1sc2ncnc(NCC(c3ccccc3)N(C)C)c2c1C (configuration not stated)	7	9	0	8
CCN1CCN(Cc2ccc(NC(=O)c3cc(NC(=O)c4nccnc4N)cc(OC)c3)cc2C(F)(F)F)CC1	-18	-12	-24	-1
Cc1cccc(C)c1NC(=O)NCc1ccco1	3	-8	13	37
Cc1sc2ncnc(NCC(O)c3ccccc3)c2c1C (configuration not stated)	17	88*	-54	22
O=NN(CCc1ccncc1)c1ccc(OCc2ccccc2)cc1	40	99*	-18	48
O=C(Nc1ccccc1Cl)C1C2CCCCC21 (configuration not stated)	/	/	/	-1
O=C(Nc1cccc(Cl)c1)Nc1nnc(CSCCOc2ccc(Cl)cc2)s1	12	139*	-31	22
COc1ccc(NC(=O)Nc2ccccc2F)cc1	-116	20	-207	-85
Clc1ccc(-n2ncc3c(N4CCCCCC4)ncnc32)cc1	16	/	-141	/
SMILES	Jurkat NFkB inh	Beta cell apopt	697 NFkB inh	Gli-Sufu antag
Brc1ccc(C2=CC(c3cccs3)n3ncnc3N2)cc1 (configuration not stated)	-8	30	-31	98*
Cc1ccc(C(=O)NCCCn2ccnc2)cc1[N+](=O)[O-]	1	1	10	11
O=C(NCc1ccccc1Cl)c1ccccc1Oc1ccccc1	-16	-9	-30	7
Cc1ccc(CS(=O)Cc2ccc(C(=O)NCc3cccs3)o2)cc1 (configuration not stated)	10	1	5	-4
COc1ccc(C(=O)c2c(C)c3ccccc3n2CC(O)CNC(C)C)cc1 (configuration not stated)	13	102*	13	-8
O=[N+]([O-])c1cccc(-c2cn3nc(-c4ccccc4)c(-c4ccccc4)nc3n2)c1	-18	98*	3	6
O=S(=O)(Nc1cc(Sc2cccc3cccnc23)c(O)c2ccccc12)c1ccc(F)cc1	/	102*	/	96*
O=C(Nc1ccc(F)cc1)Nc1cc(OCC(F)(F)F)cc(OCC(F)(F)F)c1	26	106*	-1	21
C=C(C)C(=O)N1CC2(CC(c3cccc(NC(=O)COc4ccc(Cl)cc4)c3)=NO2)C[C@@H]1C(N)=O (some centres not stated)	-11	104*	-12	4
O=C(Nc1nc2ccccc2s1)c1cc(-c2ccccc2)nn1-c1ccccc1	-11	111*	-8	4
O=C(Nc1ccc(Cl)cc1)Nc1ccccc1C(=O)O	-12	4	-178	-13
COc1cc([N+](=O)[O-])cc(/C=N/NC(=O)c2cc(-c3ccccc3)nc3ccccc23)c1O	-13	79*	-46	2
CC(C)(C)C(=O)NC(=S)NNC(=O)c1ccc(-c2ccccc2)cc1	-19	76*	-161	29
Cc1cc(=O)oc2cc(O)cc(O)c12	/	/	/	-1
CC(=O)NC(c1ccc(Cl)cc1)c1ccc2cccnc2c1O (configuration not stated)	/	/	/	80*
O=C(Nc1ccc(F)cc1)c1ccc(S(=O)(=O)N2CCCC2)cc1	-4	0	11	8
Cc1ccc(NC2=C/C(=N\S(=O)(=O)c3cccs3)c3ccccc3C2=O)c(C)c1	-10	114*	-189	65*
COc1ccc(/C=N/NC(=O)c2cc(-c3ccccc3)nc3ccccc23)cc1O	-19	11	5	-1
C/C(=N\NC(=O)COc1ccccc1-c1ccccc1)c1cccnc1	16	-1	4	4
O=C1OCC2=C1C(c1ccc(F)cc1)c1cc3c(cc1N2)OCCO3 (configuration not stated)	/	/	/	57*
C#CCOCCOCCOCCNc1nc(N2CCN(C(=O)C(Cc3cc4ccccc4[nH]3)n3cc(C(N)C(C)CC)nn3)CC2)nc(N2CCN(C(=O)C(Cc3cc4ccccc4[nH]3)n3cc(C(N)C(C)CC)nn3)CC2)n1 (configuration not stated)	16	-10	15	-9
CN(C)c1ccc(NC(=O)/C=C/c2ccccc2Cl)cc1	-68	11	-24	-57
O=C(Nc1ccc(Cl)cc1)Nc1nc(-c2ccccc2O)cs1	-2	109*	-12	-4
O=c1c(Cl)c(N2CCCCC2)cnn1-c1nc2ccccc2[nH]1	7	42	-58	25
COc1cc(C(=O)N/N=C(\C)c2ccccn2)cc(OC)c1OC	32	83*	6	50
Cc1cc(C)cc(Oc2cc(NC(=O)c3cn(C)nc3C)cc([N+](=O)[O-])c2)c1	-1	104*	-4	17
Cc1ccc(NC(=O)/C=C/c2ccc([N+](=O)[O-])s2)cc1	6	4	20	18
CC(O)(CS(=O)(=O)Cc1ccccc1)c1ccc(Cl)cc1 (configuration not stated)	-42	-4	-15	4
S=C(c1cn(CCOc2cccc3ccccc23)c2ccccc12)N1CCCC1	-3	105*	-14	37
